Screening data (PubChem)
Most compounds without a hit are left out; they make up all but 7.5% or so of the library.
FLuc counter = qHTS profiling assay for firefly luciferase inhibitor/activator using purifed enzyme and Km concentrations of substrates (counterscreen for miR-21 project); Luciferin 4-monooxygenase (Photinus pyralis), P08659; purified FLuc, Km substrates, luminescence inhibition; Potency, µM (top dose mostly 57.5 µM), for the others: top-dose activity change, negative = inhibition, usual class: inhibitors; hit rate 6.9% among 360,000; AID 588342, 2011;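 also: plate controls were vehicle for no effect and reference inhibitor for full effect; nearly all actives have a fitted effect of over 55% in size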
Target sequence (P08659 whole entry, looked up): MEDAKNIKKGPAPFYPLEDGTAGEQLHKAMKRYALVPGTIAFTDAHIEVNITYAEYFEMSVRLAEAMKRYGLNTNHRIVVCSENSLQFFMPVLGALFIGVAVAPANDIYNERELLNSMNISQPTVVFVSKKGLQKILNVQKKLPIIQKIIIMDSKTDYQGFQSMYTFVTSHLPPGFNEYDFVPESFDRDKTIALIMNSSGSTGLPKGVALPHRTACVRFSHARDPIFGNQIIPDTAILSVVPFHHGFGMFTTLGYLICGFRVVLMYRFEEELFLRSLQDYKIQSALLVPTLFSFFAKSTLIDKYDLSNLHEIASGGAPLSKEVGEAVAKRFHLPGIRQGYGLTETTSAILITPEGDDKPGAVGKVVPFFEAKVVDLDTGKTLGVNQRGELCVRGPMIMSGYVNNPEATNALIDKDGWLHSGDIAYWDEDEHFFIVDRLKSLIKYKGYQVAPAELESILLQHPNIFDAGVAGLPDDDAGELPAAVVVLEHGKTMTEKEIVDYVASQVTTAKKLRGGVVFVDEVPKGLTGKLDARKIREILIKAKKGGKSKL
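Purified P. pyralis luciferase, 10 nM final, with Km-level 10 uM D-luciferin and 10 uM ATP in 50 mM Tris acetate pH 7.5, 10 mM Mg acetate, 0.01% Tween-20, 0.05% BSA; 6-point qHTS titration about 60 µM downward; luminescence read.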
KinaseGlo FLuc = Counterscreen for Luciferase (Kinase-Glo TM) Inhibition | Luciferin 4-monooxygenase (Photuris pensylvanica), Q27757 | Kinase-Glo luciferase, ATP luminescence, 8 min | Potency, µM (top dose mostly 38.3 µM), for inactives: at the highest dose activity change, negative = inhibition, actives largely listed as inhibitors | hit rate 0.28% among 200,000; also: % is scaled to controls: 0 for no effect and ±100 for the full control effect; nearly all actives have a fitted effect of over 60% in size
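Luminescence was the read-out, taken after 8-minute incubation at ambient temperature. Luciferase turned over luciferin with 10 uM ATP in imidazole pH 7.2 buffer containing KCl, MgCl2, Tween 20 and BSA.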
SMN2 splice up = qHTS Assay for Enhancers of SMN2 Splice Variant Expression; HEK293 SMN2-luciferase splicing reporter, luminescence, 30-36 h; Potency, µM (top dose mostly 46.1 µM), without a hit: at the highest dose activity change, positive = activation, actives largely listed as activators; hit rate 2.8% among 210,000; also: % of control where 0% means no effect; nearly all actives have a fitted effect of over 55% in size
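HEK293 cells carry an SMN2 […]–luciferase reporter in which exon 7 inclusion puts luciferase in frame. Cells were plated 10-12 h before compound addition, then incubated 30-36 h at 37C. ONE-Glo luminescence was read; sodium butyrate at 4.5 mM final served as control.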
ELG1 genotox = qHTS screen for small molecules that induce genotoxicity in human embryonic kidney (HEK293T) cells expressing luciferase-tagged ELG1; HEK293T ELG1-luciferase reporter, luminescence, 16 h; hit rate 1.3% among 330,000; Potency, µM (titrated, usually from 46 µM), without a hit: at the highest dose activity change, positive = activation, hits mostly activators; AID 504466, 2011; also: % of control where 0% means no effect; nearly all actives have a fitted effect of over 60% in size
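16 hr compound incubation (37 °C, 5% CO2) of HEK293T cells carrying luciferase-tagged ELG1; luciferase then measured by ONE-Glo luminescence after 30 min at RT.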
Rab9 promoter act = qHTS Assay for Rab9 Promoter Activators | Huh7 Rab9 promoter-luciferase reporter, luminescence, 24 h | Potency, µM (doses to about 9.22 µM), for inactives: at the highest dose activation, negative = inhibition, usual class: activators | hit rate 2.8% among 320,000; also: % of control where 0% means no effect; nearly all actives have a fitted effect of over 60% in size
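Rab9 promoter-driven luciferase in stably transfected Huh7 cells; 1500 cells/well rested 2 h, exposed to compound in DMSO for 24 h at 37 °C, 5% CO2. Luminescence read 10 min after adding luciferase reagent at ambient temperature.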
NPC1 promoter act = qHTS Assay for NPC1 Promoter Activators; Huh7 NPC1 promoter luciferase reporter, 24 h; Potency, µM (series often up to 9.22 µM), for inactives: at the top dose activation, most hits filed as activators; hit rate 2.4% among 320,000; AID 485313, 2010; also: % of control where 0% means no effect; nearly all actives have a fitted effect of over 60% in size
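NPC1 promoter–luciferase Huh7 cells; 24 h compound; luminescence.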
Active calls of the source: *; ? = inconclusive; nt = not tested or not shown; [ ] = another dose, or the depositor's remark. Calls follow the shape of the dose curve; as a rule, active = well fitted curve in the direction sought with a large enough effect; inconclusive = small, poorly fitted or top-dose-only effect, or another doubt; inactive = no such curve, though single readings can be large; an effect the other way counts as inactive or inconclusive. Potency is read from the fitted curve at half-maximal effect.

SMILES	FLuc counter	KinaseGlo FLuc	SMN2 splice up	ELG1 genotox	Rab9 promoter act	NPC1 promoter act
O=c1[nH]ncc(N/N=C/c2ccccc2)c1Cl	2.3%	-4.4%	-1.9%	?	-7.9%	-1.4%
CCc1cc2c(Sc3nc4ccccc4s3)ncnc2s1	10.7µM*	-1.9%	nt	0.3%	-2.5%[1.84 µM]	-22.7%
O=C(CNC(=O)c1ccc2ccccc2c1)NCc1ccc(F)cc1	-0.4%	nt	nt	-1.3%	3.0%	-0.8%
CN1CCC(NC(=O)c2cnn3c2NC(=C2CC2)C=C3C(F)F)CC1	2.7%	nt	nt	nt	nt	nt
CCCCn1c(=N)c(S(=O)(=O)c2ccc(C)cc2)cc2c(=O)n3cc(C)ccc3nc21	2.5%	nt	nt	nt	nt	nt
Cn1nnc(NC(=S)NC(=O)Cc2ccccc2)n1	-1.3%	1.4%	-2.5%	-0.4%	-3.8%	-0.5%
CCOC(=O)c1sc(-c2cccs2)nc1C	16.9µM*	-0.2%	16.9%	1.3%	28.3%	10.4%
C=CCn1c(C)cc(-c2csc(NC(=O)CCc3nc4ccccc4c(=O)[nH]3)n2)c1C	0.6%	nt	nt	-6.3%	-5.7%	-2.1%
CS(=O)(=O)c1ccc2nc(NC(=O)c3cc([N+](=O)[O-])cc([N+](=O)[O-])c3)sc2c1	?	nt	nt	-2.4%	2.0%	12.2%
O=C(Nc1nc(-c2ccccc2)cs1)c1ccc2c(=O)n3c(nc2c1)CCCCC3	12µM*	nt	nt	-19.2%	-18.0%	-14.9%
O=c1c(N2CCc3ccccc3C2)csc2ccc(F)cc12	6.01µM*	nt	nt	nt	nt	nt
CC(C)(C)OC(=O)NCCCCC1=CC2=CC(=O)C(C)(OC(=O)C3CCCC3)C(=O)C2=CO1 (stereo not drawn)	nt	-0.8%	15.1%	nt	nt	nt
Cc1cc(SCC(=O)OCC(=O)N(CCC#N)c2ccccc2)nc2ccccc12	-1.9%	nt	nt	6.1%	-4.8%	0.8%
O=C(Nc1ccccc1F)c1ccc(Br)o1	?	-10.0%[39.9 µM]	22.1%	13.8%	14.8%	9.6%
Cc1ccc(C)c(N2CCN(c3nc4ccccc4n4nnnc34)CC2)c1	-15.3%	nt	5.7%	nt	nt	nt
CCN(CC)c1nc2ccccc2nc1C(=O)Nc1cc(OC)c(OC)c(OC)c1	-4.6%	nt	nt	nt	nt	nt
COCc1nc2oc3ccccc3c(=O)c2cc1C(=O)OC	15.1µM*	nt	nt	?	4.47µM*	?
O=C(COc1ccc(F)cc1Br)N1CCc2ccccc21	0.757µM*	-8.8%	11.2µM*	1.58µM*	0.631µM*	2.82µM*
COc1cccc(-c2cc3onc(-c4ccccc4)c3c(=O)n2C)c1	0.849µM*	nt	nt	?	0.398µM*	0.708µM*
O=[N+]([O-])c1cccc(N/N=C/c2cccc3ccccc23)c1	19µM*	-1.0%	?	12.3%	12.3%	5.0%
CCOc1ccc(/C=C2\CCC(C3CCCC3)C2=O)cc1OC (stereo not drawn)	?	nt	nt	12.0%	10.1%	19.2%
COc1ccc(-c2cc(C(=O)N3CCCC3)c3ccccc3n2)cc1OC	?	nt	nt	-6.5%	0.0%	3.8%
O=C(NCc1ccccc1)c1ccc2c(=O)[nH]c3c(C(=O)NCC4CCCO4)sc(=S)n3c2c1 (stereo not drawn)	26.9µM*	-1.9%	17.9%	-4.6%	5.2%	-3.8%
Fc1ccc(SCCc2ccccn2)cc1	16.9µM*	nt	nt	?	?	21.7%
CCOC(=O)CSc1nc2cc(OCC)ccc2cc1C#N	4.26µM*	-2.3%	22.4µM*	8.2µM*	2.82µM*	?
CCCCn1c(O)c(/C=C/C=C/C=Nc2ccccc2)sc1=S	10.7µM*	8.91µM*	-57.2%	4.9%	1.0%	-13.2%
S=C(Nc1ccc(Br)cc1)Nc1ccc2c(c1)OCCO2	12µM*	nt	nt	?	?	?
CC(=O)c1cnc2c(-c3ccc(Cl)cc3)c(C)nn2c1C	-4.4%	0.4%	-10.9%	8.4%	2.1%	0.0%
